The results in this text go back to PubChem BioAssay.

The nature of test [1]: binders of probe aFSTL3 on microarray, primary screen, stem cell growth factor project, biochemical, small-molecule microarray, fluorescence 635/667 (AID 1064).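 Also: measures binding of the biotinylated anti-FSTL3 antibody to printed compounds.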 Conditions: higher = more signal.
The nature of test [2]: binders from COS7 lysate, DM2A8 probe, primary screen, torsin A project, cell lysate, small-molecule microarray, fluorescence 635/667 (AID 1065). The conditions noted are these: higher = more signal, COS7 lysate expressing mutant human TOR1A.
Test [3] is described as follows: binders of probe aFGF2 on microarray, primary screen, stem cell growth factor project, biochemical, small-molecule microarray, fluorescence 635/667 (AID 1067).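 Also: measures binding of biotinylated aFGF2 protein to printed compounds on slides; z-score merges feature fluorescence and signal-to-noise across triplicate slides.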 The conditions noted are these: higher = more signal.
A short description of test [4]: binders of probe aFGF10 on microarray, primary screen, stem cell growth factor project, biochemical, small-molecule microarray, fluorescence 635/667 (AID 1071).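 Also: score merges 667 nm spot intensity and signal to noise from triplicate slides.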 Conditions: higher = more signal.
In test [5] the target is Neurogenic locus notch homolog protein 2 (Homo sapiens) (UniProt Q04721). In words: Notch2 binders on small-molecule microarrays, primary screen, biochemical, small-molecule microarray, 635 nm fluorescence, stem cell growth factors (AID 1073). Conditions: Notch2 binding, higher = more signal.
In test [6] the target is Pro-neuregulin-1, membrane-bound isoform (Homo sapiens) (UniProt Q02297). Description: NRG1 binders on small-molecule microarrays, primary screen, psychiatric disease protein project, biochemical, small-molecule microarray, fluorescence 635/667 (AID 1075).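 Also: score combines 667 nm spot fluorescence with signal to noise.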 The conditions noted are these: NRG1 binding, 635 nm fluorescence, higher = more signal.
Sequence of Pro-neuregulin-1, membrane-bound isoform (Homo sapiens) (Q02297 whole entry, looked up, the tested form may be a part, canonical isoform): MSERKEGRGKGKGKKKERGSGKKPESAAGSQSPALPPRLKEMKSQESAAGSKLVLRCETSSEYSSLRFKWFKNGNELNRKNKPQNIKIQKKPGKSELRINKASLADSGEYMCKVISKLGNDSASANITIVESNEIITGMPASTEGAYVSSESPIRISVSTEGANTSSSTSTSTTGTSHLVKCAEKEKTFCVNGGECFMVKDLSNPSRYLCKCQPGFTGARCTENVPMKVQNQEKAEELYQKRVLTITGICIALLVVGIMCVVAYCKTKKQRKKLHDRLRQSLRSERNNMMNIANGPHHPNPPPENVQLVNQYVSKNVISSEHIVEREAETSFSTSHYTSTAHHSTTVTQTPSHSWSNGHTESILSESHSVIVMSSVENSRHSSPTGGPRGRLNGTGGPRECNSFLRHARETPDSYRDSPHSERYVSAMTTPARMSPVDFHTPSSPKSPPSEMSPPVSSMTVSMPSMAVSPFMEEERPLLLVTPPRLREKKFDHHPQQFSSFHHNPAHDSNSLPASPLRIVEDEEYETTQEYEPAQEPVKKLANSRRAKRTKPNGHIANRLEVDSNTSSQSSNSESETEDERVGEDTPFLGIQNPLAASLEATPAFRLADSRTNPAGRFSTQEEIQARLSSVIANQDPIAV
The test system of test [7] is Neuregulin-1 EGF-like domain. In words: binders of neuregulin-1 EGF-like domain, primary screen, biochemical, small-molecule microarray, 635 nm fluorescence (AID 1081).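 Also: binding of the protein to compounds printed on small-molecule microarray slides.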 Conditions: small-molecule microarray binding, higher = more signal.
Test [8] in a line: FRG1 promoter luciferase signal modulators, primary screen, FRG1 inhibition for FSHD, cell-based, C2C12 myotubes, firefly/Renilla luciferase, luminescence (AID 1084). Conditions: higher = more signal, called active from +8 up or from −8 down.
Test [9] can be described thus: binders of probe aFST on microarray, primary screen, stem cell growth factor project, biochemical, small-molecule microarray, fluorescence 635/667 (AID 1086).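 Also: score merges 667 nm fluorescence with signal-to-noise of each printed compound spot.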 Conditions: higher = more signal.
Test [10] in a line: binders of probe aHhip on microarray, primary screen, stem cell growth factor project, biochemical, small-molecule microarray, fluorescence 635/667 (AID 1087).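 Also: score merges spot fluorescence at 667nm with spot signal to noise ratio.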 Conditions: higher = more signal.
In test [11] the test system is PRMT1 (protein arginine N-methyltransferase 1). Description: PRMT1 binders on small-molecule microarrays, primary screen, biochemical, small-molecule microarray, 635 nm fluorescence (AID 1088).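 Also: binding of Prmt1 protein to compounds spotted on small-molecule microarray slides.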 Conditions: small-molecule microarray binding, higher = more signal.
Test [12] can be described thus: yeast growth modulation, basal conditions, primary screen, YJM789 clinical isolate, OD600, 24 h (AID 1089).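 Also: growth of clinical yeast isolate S. cerevisiae YJM 789 seeded 1000 cells per well; test concentration not given here.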 Conditions: S. cerevisiae YJM789 growth, higher = more signal, called active from +8 up or from −8 down.
A short description of test [13]: fission yeast growth modulation, primary screen, strain 972, OD600, 24 h, no modulator (AID 1090).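 Also: basal condition with compound alone and no growth modifier present; test concentration not given here.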 Conditions: S. pombe 972 growth, higher = more signal, called active from +8 up or from −8 down.
The nature of test [14]: S. cerevisiae growth modulation with rapamycin, primary screen, strain BY4716, OD600, 96 h (AID 1091). Also: test concentration not given here. Conditions: higher = more signal, called active from +8 up or from −8 down.
Test [15] has as its target Torsin-1A-interacting protein 2 (Homo sapiens) (UniProt Q8NFQ8). Description: LULL1 binders on small-molecule microarray, primary screen, cell lysate, human LULL1 lysate, 635/667 nm fluorescence (AID 1092).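 Also: probe is lysate of COS7 cells overexpressing human LULL1; score merges per-feature 667 nm fluorescence with signal-to-noise.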 The conditions noted are these: hLULL1 lysate binding, 635 nm fluorescence, higher = more signal.
Test [16] can be described thus: E. coli growth modulation, two-sided OD650, primary screen, E. coli filamentation project, strain DRC41, 24 h (AID 1093).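 Also: MC1000 strain lacking acrAB efflux and sulA so SOS filamentation is blocked; test concentration not given here.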 Conditions: OD650, 24 h, higher = more signal, called active from +8 up or from −8 down.
Test [17] in a line: small-molecule microarray binders of probe aLefty2, primary screen, biochemical, biotinylated probe, 635/667 nm fluorescence (AID 1094).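 Also: score merges spot fluorescence near 667 nm with spot signal-to-noise ratio.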 Conditions: higher = more signal.
The test system of test [18] is Noggin (protein binding on small-molecule microarray). In words: Noggin binders on small-molecule microarray, primary screen, biochemical, 635/667 nm fluorescence (AID 1095).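 Also: score merges 667 nm feature fluorescence with signal to noise over triplicate slides.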 Conditions: 635 nm fluorescence, higher = more signal.
Test [19] deals with Neurogenic locus notch homolog protein 3 (Homo sapiens) (UniProt Q9UM47). Description: NOTCH3 binders on small-molecule microarray, primary screen, biochemical, 635/667 nm fluorescence (AID 1096). Conditions: NOTCH3 binding, 635 nm fluorescence, higher = more signal.
Sequence of Neurogenic locus notch homolog protein 3 (Homo sapiens) (Q9UM47 whole entry, looked up): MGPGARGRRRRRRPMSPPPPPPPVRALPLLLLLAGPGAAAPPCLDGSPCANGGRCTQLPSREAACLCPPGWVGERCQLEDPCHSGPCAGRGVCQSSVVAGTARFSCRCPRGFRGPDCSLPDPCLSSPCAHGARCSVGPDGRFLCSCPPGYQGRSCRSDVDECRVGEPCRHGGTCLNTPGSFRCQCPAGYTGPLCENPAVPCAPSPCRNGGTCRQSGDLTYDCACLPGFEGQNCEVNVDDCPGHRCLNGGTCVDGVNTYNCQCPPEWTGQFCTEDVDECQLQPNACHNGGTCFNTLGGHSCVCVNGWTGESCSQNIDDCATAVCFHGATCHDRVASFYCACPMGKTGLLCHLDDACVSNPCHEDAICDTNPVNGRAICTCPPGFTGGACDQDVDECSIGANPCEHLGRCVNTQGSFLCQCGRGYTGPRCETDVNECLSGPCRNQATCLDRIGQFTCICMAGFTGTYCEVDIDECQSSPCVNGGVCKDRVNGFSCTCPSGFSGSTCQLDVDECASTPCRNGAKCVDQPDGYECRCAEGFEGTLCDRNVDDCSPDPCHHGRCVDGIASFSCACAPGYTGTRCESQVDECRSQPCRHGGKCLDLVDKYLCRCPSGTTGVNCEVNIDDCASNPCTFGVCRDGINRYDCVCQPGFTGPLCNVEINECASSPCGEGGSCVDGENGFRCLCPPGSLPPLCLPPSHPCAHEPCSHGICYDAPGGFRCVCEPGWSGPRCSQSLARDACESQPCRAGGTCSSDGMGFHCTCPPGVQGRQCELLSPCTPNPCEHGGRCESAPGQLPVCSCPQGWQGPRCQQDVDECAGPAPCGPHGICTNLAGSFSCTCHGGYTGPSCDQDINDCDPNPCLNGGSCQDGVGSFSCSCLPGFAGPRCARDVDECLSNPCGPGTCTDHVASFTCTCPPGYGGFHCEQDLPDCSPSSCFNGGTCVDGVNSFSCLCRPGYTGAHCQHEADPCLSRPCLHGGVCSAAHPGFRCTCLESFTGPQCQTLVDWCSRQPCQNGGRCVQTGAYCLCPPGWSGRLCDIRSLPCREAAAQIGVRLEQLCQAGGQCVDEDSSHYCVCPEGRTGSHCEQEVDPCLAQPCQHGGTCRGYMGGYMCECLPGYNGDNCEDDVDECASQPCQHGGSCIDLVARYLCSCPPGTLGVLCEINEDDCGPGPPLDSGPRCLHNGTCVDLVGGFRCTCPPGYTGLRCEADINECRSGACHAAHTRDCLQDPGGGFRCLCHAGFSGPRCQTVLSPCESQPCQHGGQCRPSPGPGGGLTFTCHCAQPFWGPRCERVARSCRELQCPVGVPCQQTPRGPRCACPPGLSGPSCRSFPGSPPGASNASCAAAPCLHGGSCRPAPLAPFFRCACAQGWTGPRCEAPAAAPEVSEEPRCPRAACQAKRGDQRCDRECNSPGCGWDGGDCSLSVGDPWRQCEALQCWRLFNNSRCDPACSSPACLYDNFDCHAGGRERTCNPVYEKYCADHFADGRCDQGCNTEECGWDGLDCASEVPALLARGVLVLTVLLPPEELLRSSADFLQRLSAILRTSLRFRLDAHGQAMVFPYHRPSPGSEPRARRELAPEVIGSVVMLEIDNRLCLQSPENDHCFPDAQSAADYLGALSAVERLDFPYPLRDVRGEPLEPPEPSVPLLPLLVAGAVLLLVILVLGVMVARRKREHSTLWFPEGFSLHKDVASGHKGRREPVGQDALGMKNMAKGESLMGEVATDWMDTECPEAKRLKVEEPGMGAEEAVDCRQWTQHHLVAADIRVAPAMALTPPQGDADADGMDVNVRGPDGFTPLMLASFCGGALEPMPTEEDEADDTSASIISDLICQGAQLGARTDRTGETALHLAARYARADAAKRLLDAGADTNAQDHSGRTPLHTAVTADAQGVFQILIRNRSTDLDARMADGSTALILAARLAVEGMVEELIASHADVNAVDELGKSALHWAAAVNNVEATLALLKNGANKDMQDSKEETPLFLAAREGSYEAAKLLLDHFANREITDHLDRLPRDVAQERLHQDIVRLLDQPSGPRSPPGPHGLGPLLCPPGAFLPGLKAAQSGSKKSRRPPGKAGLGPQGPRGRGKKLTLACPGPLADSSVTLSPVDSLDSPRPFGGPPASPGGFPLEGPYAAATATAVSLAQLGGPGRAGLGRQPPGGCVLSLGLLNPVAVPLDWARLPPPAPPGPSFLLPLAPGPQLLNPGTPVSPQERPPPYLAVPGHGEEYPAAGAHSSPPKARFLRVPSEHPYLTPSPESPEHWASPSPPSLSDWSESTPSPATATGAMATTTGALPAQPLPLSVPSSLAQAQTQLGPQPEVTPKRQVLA
Test [20] in a line: small-molecule microarray binders of probe aEGFR, primary screen, biochemical, biotinylated probe, 635/667 nm fluorescence (AID 1097).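 Also: probe is a biotinylated anti-EGFR antibody binding compounds printed on slides; score combines fluorescence near 667 nm and signal to noise of each spot.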 Conditions: higher = more signal.

Each structure is given as a SMILES string. Calls of active or inactive are those of the source.

Sequence of Torsin-1A-interacting protein 2 (Homo sapiens) (Q8NFQ8 whole entry, looked up): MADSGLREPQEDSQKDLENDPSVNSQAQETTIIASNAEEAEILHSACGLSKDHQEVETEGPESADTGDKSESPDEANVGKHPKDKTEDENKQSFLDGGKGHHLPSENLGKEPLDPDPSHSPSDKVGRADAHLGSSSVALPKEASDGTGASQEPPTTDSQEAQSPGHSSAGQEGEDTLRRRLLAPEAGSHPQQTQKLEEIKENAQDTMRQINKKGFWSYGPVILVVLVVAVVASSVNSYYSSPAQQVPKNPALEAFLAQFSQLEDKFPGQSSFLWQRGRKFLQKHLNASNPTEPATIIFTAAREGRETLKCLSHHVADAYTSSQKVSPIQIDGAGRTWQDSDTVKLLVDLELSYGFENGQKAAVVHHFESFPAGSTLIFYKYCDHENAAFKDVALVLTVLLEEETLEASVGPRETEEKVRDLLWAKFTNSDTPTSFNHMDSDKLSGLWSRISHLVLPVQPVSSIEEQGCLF

Take `COc1ccc([Si](C)(C)[C@@H]2[C@@H](CCO)O[C@]3(C(=O)N(Cc4ccc(N5C(=O)c6ccccc6Oc6ccccc65)cc4)c4ccccc43)[C@H]2C)cc1`: the composite z-score was 0.197 in [1]; -0.589 in test [2]; -0.106 in test [3]; -0.124 in test [4]; -0.323 in [5]; 1.09 in [6]. In addition, the composite z-score in [7] was 0.736; in [9], -0.0716; in test [10], -0.0324; in test [11] it was 0.106; in test [15] it was -0.49; in test [17] it was -0.0359. Moreover, the composite z-score is -0.0905 in test [18], 0.18 in test [19] and -0.241 in test [20]. Besides, the z-score in [8] was -1.69 (inactive); in [12], 3.36 (inactive); in [13] it was 0.262 (inactive); in test [14], 37.6 (active); in test [16] it was 0.045 (inactive).
`COCCOC(=O)N1C(=O)[C@@]2(c3cc(C#CCNC(N)=O)ccc31)[C@H](c1ccc(OCCO)cc1)N1[C@H](c3ccccc3)[C@H](c3ccccc3)OC(=O)[C@H]1[C@@H]2C(=O)N1CCN(c2ncccn2)CC1`: the composite z-score in test [1] was 0.496; in test [2], 0.287; in test [3], -0.0478; in test [4] it was 0.748; in test [5], 1.04; in test [6] it was 0.37. Besides, the composite z-score is 0.482 in [7]; 0.974 in test [9]; -0.173 in test [10]; 1.43 in [11]; 2.1 in test [15]; 0.456 in test [17]. The composite z-score was 1.35 in test [18], 1.1 in test [19] and -0.0424 in test [20]. Further, the z-score in test [8] was -0.0699 (inactive); in [12] it was 1.22 (inactive); in test [13], 0.423 (inactive); in test [14], 4.72 (inactive); in test [16], 0.338 (inactive).
In the case of `O=C1c2ccccc2C(=O)C2CC([C@H]3Oc4ccccc4S(=O)(=O)N4CCC[C@@H]34)=CCC12` (stereo not given in full), the composite z-score in test [1] was -0.253; in test [2], -0.0672; in test [3], -0.176; in test [4] it was -0.159; in [5], 0.193; in [6], 0.583. For the same compound, the composite z-score in test [7] was 0.449; in test [9], -0.0883; in test [10], 0.21; in test [11] it was -0.739; in [15], -0.312; in test [17] it was -0.116. The results for the composite z-score in [18], in test [19] and in [20] were 0.162, -0.42 and -0.124, respectively. In addition, the z-score in test [8] was -1.71 (inactive); in test [12], 0.151 (inactive); in test [13] it was -0.717 (inactive); in test [14] it was 0.388 (inactive); in test [16], 1.47 (inactive).
For `O=C1NC(=O)C2C1C=CC(C(O)c1ccc3c(c1)OCO3)N2Nc1ccc(Cl)cc1Cl` (stereo not given), the composite z-score in test [1] is 0.358; in test [2], -0.173; in test [3] it was -0.0274; in test [4], 0.218; in test [5] it was 1.22; in test [6], 1.73. Moreover, the composite z-score was 0.543 in [7]; 0.176 in [9]; -0.291 in test [10]; 0.0405 in test [11]; 2.94 in test [15]; 0.15 in test [17]. Moreover, the composite z-score was 0.132 in test [18], 0.361 in test [19] and -0.108 in test [20]. For the same compound, the z-score in test [8] is 1.28 (inactive); in test [12], -3.53 (inactive); in test [13] it was -0.462 (inactive); in test [14], 0.142 (inactive); in [16] it was -1.14 (inactive).
Turning to `C[C@]12C(=O)N(CCCCCO)[C@@H]3C(=O)N(c4ccc(Cl)cc4)CC=CC31O[C@@H]1/C=C\CCCOC(=O)C12` (stereo not given in full), the composite z-score in test [1] is 0.302; in test [2], -1.54; in [3] it was -0.221; in test [4] it was -1.14; in test [5], -0.76; in test [6], -0.254. For the same compound, the composite z-score in [7] is 0.655; in test [9], -0.733; in test [10] it was -0.28; in [11], -1.37; in test [15], -1.43; in test [17] it was -0.0986. Also, the composite z-score in test [18] was -0.757; in [19], -0.0346; in [20], -0.172. The z-score was 0.803 (inactive) in test [8]; -0.299 (inactive) in test [12]; -1.14 (inactive) in [13]; -0.637 (inactive) in test [14]; -1.25 (inactive) in [16].
For the compound `CCOC(=O)C[C@H]1[C@H](OC(=O)c2ccc(C(=O)c3ccccc3)cc2)[C@@H](NC(=O)C2CCCCC2)c2cc(OCCCO)ccc2N1C(=O)Cc1ccc(OC)cc1`, the composite z-score stood at 0.644 in test [1]; 0.673 in test [2]; 0.0007 in test [3]; 0.348 in [4]; 0.376 in test [5]; 0.556 in test [6]. For the same compound, the composite z-score in [7] came out at 0.207; in test [9], 0.757; in test [10] it was 0.295; in test [11], 0.623; in test [15] it was 0.603; in test [17], 0.0044. Also, the composite z-score in [18] stood at 0.544; in test [19] it was 0.88; in [20], 0.0408. Also, the z-score in test [8] is -1.01 (inactive); in test [12] it was -0.989 (inactive); in [13], 0.0425 (inactive); in test [14], -0.0492 (inactive); in test [16], 0.332 (inactive).
On to `COC(=O)[C@@]1(Cc2ccc(F)cc2)[C@H]2c3cc(C(=O)N(C)C)n(CCSCCO)c3C[C@H]2CN1C(=O)c1ccccc1`, for which the composite z-score in test [1] came out at 0.304; in test [2] it was 0.273; in test [3] it was 0.203; in test [4], 0.487; in [5], 1.36; in [6], 1.95. Moreover, the composite z-score in test [7] was 0.943; in test [9], 0.568; in [10], -0.0029; in [11], 0.0793; in test [15] it was 2.72; in test [17], 0.0126. The composite z-score in [18] is -0.443; in test [19], 0.229; in test [20], -0.162. In addition, the z-score is 1.29 (inactive) in test [8]; 0.125 (inactive) in [12]; 0.642 (inactive) in test [13]; -0.0109 (inactive) in test [14]; 0.162 (inactive) in test [16].
For the compound `O=C1N(CCS(=O)(=O)c2ccccc2)c2ccccc2[C@H]2OC(c3ccc(OCCCO)cc3)=N[C@@]12CCS(=O)(=O)c1ccccc1`, the composite z-score came to 2.15 in test [1]; 0.625 in test [2]; 0.415 in test [3]; 0.202 in test [4]; 1.5 in [5]; 1.38 in [6]. In addition, the composite z-score in test [7] came out at 1.36; in test [9], 1.43; in test [10] it was 0.772; in [11], 1.55; in [15], 3.1; in test [17], 0.856. The composite z-score is 1.08 in test [18], 1.07 in test [19] and 0.723 in [20]. Further, the z-score in test [8] was -0.938 (inactive); in test [12], 2.95 (inactive); in [13], 2.54 (inactive); in test [14], 7.94 (inactive); in test [16] it was 0.8 (inactive).
Consider `Cc1ccc(F)cc1S(=O)(=O)N[C@@H]1CCN(C(=O)c2ccc(OC(C)C)cc2)C1`, for which the composite z-score was -0.473 in test [1]; -0.414 in test [2]; -0.131 in [3]; 0.859 in test [4]; 0.957 in test [5]; -0.129 in test [6]. The composite z-score is 0.602 in [7]; 0.475 in [9]; -0.258 in test [10]; 0.981 in [11]; 1.03 in [15]; 0.0563 in test [17]. Further, the composite z-score in [18] was 0.805; in test [19] it was 1.13; in test [20] it was 0.0225. The z-score is -3.78 (inactive) in test [8]; -0.654 (inactive) in test [12]; -0.709 (inactive) in [13]; -0.966 (inactive) in test [14]; 0.845 (inactive) in test [16].
